Test results as given in PubChem BioAssay (Tox21).
Results filed as inconclusive are left out. Entries that show only a call come without a potency. A number with no mark means an inactive call. Activity calls are given as the source filed them. Calls come from the whole dose curve; as a rule, active = well fitted curve in the direction sought with a large enough effect in the repeat runs; inconclusive = weak or mixed curves; inactive = no such curve, though single readings can be large; an effect the other way counts as inactive or inconclusive. Where a SMILES comes first, the peptide text is derived from it.

Assay: qHTS RealTime-Glo MT Cell Viability Assay in HEK293 cells - 16 hour (AID 1224872); note: top concentration of the series differs between compounds; nearly all actives have a fitted effect of over 50% in size
Settings: RealTime-Glo luminescence; series mostly up to 76.8 µM
In short: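 Nonlytic real-time viability readout: viable cells convert prosubstrate to NanoLuc substrate, giving luminescence proportional to live cell number. HEK293, 600 cells/well, compound added after 5 h, continuous culture at 37 C.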

Compound | Potency
CC1(C)O[C@H]2CC(=O)OC[C@]23[C@H]2CC[C@@]4(C)[C@H](c5ccoc5)OC(=O)[C@H]5O[C@]54[C@]2(C)C(=O)C[C@@H]13 | inactive
CC(N)CCCC(C)(C)O (stereo unspecified) | inactive
COC(=O)c1cccc(Cl)c1 | inactive
CC(C)OC(=O)CCC(=O)OC(C)C | inactive
CCN(CC)CCN | inactive
CCOCCOCC | inactive
C[C@H]1[C@@H](c2ccccc2)NC(=O)N1C | inactive
CN(C)CCN(C)CCO | inactive
CN(C)CCOC(=O)C(c1ccccc1)C1(O)CCCC1 (stereo unspecified) | inactive
CC1=C(C(=O)O)N2C(=O)[C@@H](NC(=O)[C@H](N)C3=CCC=CC3)[C@H]2SC1 | inactive
CC(=O)O[C@H]1C[C@@H]2CC[C@@]1(C)C2(C)C | inactive
Cc1ccc(C(C)NC(=O)[C@@H](NC(=O)OC(C)C)C(C)C)cc1 (stereo partly specified) | inactive

Assay: qHTS RealTime-Glo MT Cell Viability Assay in HepG2 cells - 8 hour (AID 1224873); note: nearly all actives have a fitted effect of over 55% in size
Settings: RealTime-Glo luminescence; series mostly up to 76.8 µM
In short: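 HepG2 cells (600/well) mixed with RealTime-Glo MT reagent, settled 5 h at 37 C/5% CO2 before compound addition. Nonlytic NanoLuc luminescence from viable-cell prosubstrate reduction read repeatedly during 40 h treatment at 37 C.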

Compound | outcome | viability change, negative = cytotoxic
CCO | inactive | –
CC1=C(O)C(=O)C(C)O1 (stereo unspecified) | inactive | –
COP(=O)(O)OP(=O)(O)OC | inactive | –
COC(=O)c1ccccc1C(=O)O | inactive | –
CCCCCCCCCCCCCCCCCCOCCO | – | -3.15% [at 15.8 µM]
CCNC(=O)NCc1cccc(Cl)c1 | inactive | –
OC1OCCOC1O (stereo unspecified) | inactive | –
Cc1c(Cl)cccc1Cl | inactive | –
CC(=O)OC1CCCCC1C(C)(C)C (stereo unspecified) | inactive | –
CCCCCCC1(C)CCC(=O)O1 (stereo unspecified) | inactive | –
C=CCCCCCCCC | inactive | –
Cc1cc(C)c(C(=O)O)c(C)c1 | inactive | –
CC1(C)Cc2cccc(N)c2O1 | inactive | –
COC(C)(OC)OC | inactive | –
O=C(NCN1CCOCC1)c1cnccn1 | inactive | –
COc1cc(/C=C/C(N)=O)cc(OC)c1OC | inactive | –
CCCCOCC(C)O (stereo unspecified) | inactive | –
COC(=O)CCCCC(CCSS/C(CCO)=C(\C)N(C=O)Cc1cnc(C)nc1N)SC(C)=O (stereo unspecified) | inactive | –
C[C@]12CCC(=O)C=C1CC[C@H]1[C@@H]3CC[C@](O)(C(=O)CO)[C@@]3(C)C[C@H](O)[C@@]12F | inactive | –

Compound | outcome | viability change, negative = cytotoxic
CCn1cc(C(=O)O)c(=O)c2cnc(N3CCCC3)nc21 | – | 5.81% [at 6.97 µM]
C[C@@H](O)C(=O)O | inactive | –
O=C(Cl)c1ccccc1[N+](=O)[O-] | inactive | –
CC(=O)N[C@@H](CO)C(=O)N[C@@H](CC(=O)O)C(=O)N[C@@H](CCCCN)C(=O)N1CCC[C@H]1C(=O)O (Ac-SDKP-OH) | inactive | –
COc1cc(OC)nc(O[C@H](C(=O)O)C(OC)(c2ccccc2)c2ccccc2)n1 | inactive | –
CC1(C)CC(OC(=O)CCCCCCCCC(=O)OC2CC(C)(C)NC(C)(C)C2)CC(C)(C)N1 | – | -0.0146% [at 15.8 µM]
CC1(C)O[C@H]2CC(=O)OC[C@]23[C@H]2CC[C@@]4(C)[C@H](c5ccoc5)OC(=O)[C@H]5O[C@]54[C@]2(C)C(=O)C[C@@H]13 | inactive | –
CC(N)CCCC(C)(C)O (stereo unspecified) | inactive | –
COC(=O)c1cccc(Cl)c1 | inactive | –
CC(C)OC(=O)CCC(=O)OC(C)C | inactive | –
CCN(CC)CCN | inactive | –
CCOCCOCC | inactive | –
C[C@H]1[C@@H](c2ccccc2)NC(=O)N1C | inactive | –
CN(C)CCN(C)CCO | inactive | –
CN(C)CCOC(=O)C(c1ccccc1)C1(O)CCCC1 (stereo unspecified) | inactive | –
CC1=C(C(=O)O)N2C(=O)[C@@H](NC(=O)[C@H](N)C3=CCC=CC3)[C@H]2SC1 | inactive | –
CC(=O)O[C@H]1C[C@@H]2CC[C@@]1(C)C2(C)C | inactive | –
Cc1ccc(C(C)NC(=O)[C@@H](NC(=O)OC(C)C)C(C)C)cc1 (stereo partly specified) | inactive | –

Assay: qHTS RealTime-Glo MT Cell Viability Assay in HEK293 cells - 40 hour (AID 1224874); note: nearly all actives have a fitted effect of over 50% in size
Settings: RealTime-Glo luminescence; max response: stronger effect = lower value
In short: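 Tox21 screen in HEK293 using RealTime-Glo MT chemistry, with cells and reagent co-dispensed. Luminescence proportional to viable cell number was captured at intervals during 40 h compound exposure at 37 C.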

Compound | max response [%]
CCO | 0.927
CC1=C(O)C(=O)C(C)O1 (stereo unspecified) | 2.72
COP(=O)(O)OP(=O)(O)OC | 5.3
COC(=O)c1ccccc1C(=O)O | -0.818
CCCCCCCCCCCCCCCCCCOCCO | -1.04
CCNC(=O)NCc1cccc(Cl)c1 | 0.19
OC1OCCOC1O (stereo unspecified) | 9.9
Cc1c(Cl)cccc1Cl | -1.25
CC(=O)OC1CCCCC1C(C)(C)C (stereo unspecified) | 3.56
CCCCCCC1(C)CCC(=O)O1 (stereo unspecified) | 3.32
C=CCCCCCCCC | 1.11
Cc1cc(C)c(C(=O)O)c(C)c1 | 1.4
CC1(C)Cc2cccc(N)c2O1 | 1.5
COC(C)(OC)OC | 5.48
O=C(NCN1CCOCC1)c1cnccn1 | 2.14
COc1cc(/C=C/C(N)=O)cc(OC)c1OC | -21.8
CCCCOCC(C)O (stereo unspecified) | 10.5
COC(=O)CCCCC(CCSS/C(CCO)=C(\C)N(C=O)Cc1cnc(C)nc1N)SC(C)=O (stereo unspecified) | 3.28
C[C@]12CCC(=O)C=C1CC[C@H]1[C@@H]3CC[C@](O)(C(=O)CO)[C@@]3(C)C[C@H](O)[C@@]12F | -26.1

Compound | max response [%]
CCn1cc(C(=O)O)c(=O)c2cnc(N3CCCC3)nc21 | 10.4
C[C@@H](O)C(=O)O | 3.5
O=C(Cl)c1ccccc1[N+](=O)[O-] | 9.73
CC(=O)N[C@@H](CO)C(=O)N[C@@H](CC(=O)O)C(=O)N[C@@H](CCCCN)C(=O)N1CCC[C@H]1C(=O)O (Ac-SDKP-OH) | 3.58
COc1cc(OC)nc(O[C@H](C(=O)O)C(OC)(c2ccccc2)c2ccccc2)n1 | 4.04
CC1(C)CC(OC(=O)CCCCCCCCC(=O)OC2CC(C)(C)NC(C)(C)C2)CC(C)(C)N1 | 17
CC1(C)O[C@H]2CC(=O)OC[C@]23[C@H]2CC[C@@]4(C)[C@H](c5ccoc5)OC(=O)[C@H]5O[C@]54[C@]2(C)C(=O)C[C@@H]13 | 3.36
CC(N)CCCC(C)(C)O (stereo unspecified) | 10
COC(=O)c1cccc(Cl)c1 | 11
CC(C)OC(=O)CCC(=O)OC(C)C | 8.19
CCN(CC)CCN | 2.52
CCOCCOCC | 2.51
C[C@H]1[C@@H](c2ccccc2)NC(=O)N1C | -8.69
CN(C)CCN(C)CCO | 5.64
CN(C)CCOC(=O)C(c1ccccc1)C1(O)CCCC1 (stereo unspecified) | -2.33
CC1=C(C(=O)O)N2C(=O)[C@@H](NC(=O)[C@H](N)C3=CCC=CC3)[C@H]2SC1 | 0.914
CC(=O)O[C@H]1C[C@@H]2CC[C@@]1(C)C2(C)C | 4.28
Cc1ccc(C(C)NC(=O)[C@@H](NC(=O)OC(C)C)C(C)C)cc1 (stereo partly specified) | -6.73
